# Laboratory results from PMC5540273 (PLoS ONE, 2017).
# Experiments:
# Conditions in all cases: concentration: 1 μM, replicates: in singlicate; n = 1
# EPHB6 = system: EPHB6
# ERBB2 = system: ERBB2
# ERBB3 = system: ERBB3
# ERBB4 = system: ERBB4
# ERK1 = system: T1, ERK1
# T1 construct: gene MAPK3
# ERK2 = system: T2, ERK2
# T2 construct: gene MAPK1
# ERK3 = system: T3, ERK3
# T3 construct: gene MAPK6
# ERK4 = system: T4, ERK4
# T4 construct: gene MAPK4
# ERK5 = system: T5, ERK5
# T5 construct: gene MAPK7
# ERK8 = system: T6, ERK8
# T6 construct: gene MAPK15
# ERN1 = system: ERN1
# FAK = system: T7, FAK
# T7 construct: gene PTK2
# FER = system: FER
# FES = system: FES
# FGFR1 = system: FGFR1
# FGFR2 = system: FGFR2
# FGFR3 = system: FGFR3
# FGFR4 = system: FGFR4
# FGR = system: FGR
# FLT1 = system: FLT1
# 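Also: KINOMEscan kinase panel screen.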
SMILES,%Inh (EPHB6),%Inh (ERBB2),%Inh (ERBB3),%Inh (ERBB4),%Inh (ERK1),%Inh (ERK2),%Inh (ERK3),%Inh (ERK4),%Inh (ERK5),%Inh (ERK8),%Inh (ERN1),%Inh (FAK),%Inh (FER),%Inh (FES),%Inh (FGFR1),%Inh (FGFR2),%Inh (FGFR3),%Inh (FGFR4),%Inh (FGR),%Inh (FLT1)
c1ccc(-c2cc(-c3c[nH]nc3-c3ccccn3)ccn2)cc1 [GW576604],0%,0%,16%,52%,8%,0%,0%,3%,0%,0%,0%,6%,13%,0%,0%,0%,0%,67%,9%,46%
C[C@@H](Oc1cc(-n2cnc3ccc(NC(=O)NC(C)(C)C)cc32)sc1C(N)=O)c1ccccc1Cl [GSK346294],21%,15%,22%,0%,0%,0%,7%,19%,0%,0%,13%,0%,43%,0%,13%,0%,30%,14%,8%,46%
CCn1cnc2c(N)ncnc21 [GW345098],25%,0%,10%,0%,2%,19%,0%,0%,2%,5%,25%,7%,0%,14%,0%,7%,0%,0%,12%,9%
O=C(Nc1cccc(-c2nn3ncccc3c2-c2ccnc(Nc3cccc(C(F)(F)F)c3)n2)c1)c1c(F)cccc1F [GSK299495],30%,92.1%,56%,98.4%,0%,0%,7%,18%,0%,0%,15%,0%,24%,0%,0%,0%,0%,0%,95.5%,91.5%
Cc1cccc(-c2nc(-c3ccc(S(C)(=O)=O)cc3)sc2-c2ccncc2)c1,46%,4%,9%,0%,6%,29%,6%,0%,2%,0%,0%,4%,14%,37%,26%,1%,0%,0%,45%,0%
CN(C(=O)c1ccc(-c2cc(-c3c[nH]nc3-c3ccccn3)ccn2)cc1)C1CCOCC1 [GW810083],0%,38%,16%,0%,0%,4%,11%,7%,0%,1%,2%,0%,0%,14%,4%,0%,0%,0%,0%,41%
N#Cc1c(N2CCOCC2)sc(-c2ccn[nH]2)c1-c1ccc(Cl)cc1,38%,0%,22%,11%,0%,24%,0%,0%,0%,5%,4%,0%,11%,27%,7%,12%,0%,0%,22%,0%
COc1cc2c(cc1OCCN1CCN(C)CC1)ncc1c3ccc(C#N)cc3[nH]c21,53%,43%,4%,29%,0%,12%,0%,10%,22%,0%,0%,27%,3%,0%,0%,7%,0%,22%,0%,14%
Cl.Nc1ncnc2occ(-c3ccc(NC(=O)Nc4cc(C(F)(F)F)ccc4F)cc3)c12 [SB-707548],98.6%,44%,24%,23%,0%,0%,0%,8%,12%,99.2%,25%,93.7%,31%,6%,74%,77%,63%,71%,41%,99.5%
